Hits are enriched below; roughly 4.5% of the tested compounds scored in any of these assays.
Rpn11 inh = Rpn11 (PSMD14) deubiquitinase inhibitors, primary screen, biochemical, fluorescence polarization, uHTS. 26S proteasome non-ATPase regulatory subunit 14 (Homo sapiens), O00487. inhibition, % at 20 µM. 360,000 tested, 0.59% active. human 26S proteasome, Ub4-pepOG fluorescence polarization; 20S core pre-blocked with epoxomicin;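 active = inhibition at 20 µM, scaled to each plate's controls, above about 33%, limit read from the data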
Target sequence (O00487 whole entry, looked up): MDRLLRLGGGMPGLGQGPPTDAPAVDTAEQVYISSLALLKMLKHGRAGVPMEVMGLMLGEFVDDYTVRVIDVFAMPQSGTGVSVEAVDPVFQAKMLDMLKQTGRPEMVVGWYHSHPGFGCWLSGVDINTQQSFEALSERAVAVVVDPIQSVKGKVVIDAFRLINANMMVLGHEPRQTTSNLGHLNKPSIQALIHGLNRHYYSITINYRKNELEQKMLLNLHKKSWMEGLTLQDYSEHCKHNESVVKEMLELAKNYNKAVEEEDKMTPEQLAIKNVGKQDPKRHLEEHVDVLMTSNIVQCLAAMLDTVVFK
EBNA-1 inhibitor = EBNA-1 DNA-binding inhibitors, primary screen, biochemical, fluorescence polarization; inhibition, % at 14.8 µM; 300,000 tested, 0.34% active; AID 1950, 2009; in the data active = inhibition above about 28%
dFosB activator = activators of delta FosB homodimer, primary screen, biochemical, fluorescence polarization, TAMRA-CDK5 oligo, single point | Protein FosB (Mus musculus), P13346 | purified delta FosB; percent of positive-control signal above neutral wells | activation, % at 25 µM | 340,000 tested, 0.99% active | AID 493131, 2011;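 active = mean activation above about 17%, with every replicate also reaching it, limit read from the data, passing the limit was not always enough; inconclusive = only one of the two conditions met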
TPT1 inh = Candida albicans TPT1 enzyme inhibitors, primary screen, biochemical, fluorescence polarization; tRNA 2'-phosphotransferase TPT1 (Candida albicans SC5314); recombinant caTPT1, FP RNA substrate dephosphorylation; inhibition, % at 5 µM; 300,000 tested, 0.81% active; AID 1962, 2009;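 active = inhibition above the mean of all tested compounds plus 3 SD, set per screening campaign, cut at about 24% in these data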;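 note: plate controls were DMSO alone for no effect and ferristatin control at 100 nM for full effect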
ZTA DNA inh = counter-screen for EBNA-1 inhibitors: inhibitors of Epstein-Barr virus ZTA. ZTA-DNA binding, fluorescence polarization. AID 2234. inhibition, % at 11 µM. 320,000 tested, 0.15% active; in the data active = inhibition above about 33%
Target sequence (P03206 whole entry, looked up): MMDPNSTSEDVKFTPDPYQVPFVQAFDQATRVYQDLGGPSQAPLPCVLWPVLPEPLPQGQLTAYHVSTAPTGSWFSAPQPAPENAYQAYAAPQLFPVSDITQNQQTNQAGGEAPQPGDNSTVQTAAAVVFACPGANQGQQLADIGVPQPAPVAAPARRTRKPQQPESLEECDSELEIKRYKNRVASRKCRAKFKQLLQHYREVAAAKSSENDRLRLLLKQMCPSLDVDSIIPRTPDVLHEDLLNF
NR3A LBD binder = binders of NR3A ligand-binding domain, primary screen, biophysical, differential scanning fluorimetry, uHTS; Glutamate receptor ionotropic, NMDA 3A (GRIN3A) ligand-binding domain; 340,000 tested, 2.5% active; Tm shift relative to glycine control, % at 25 µM; NR3A LBD differential scanning fluorimetry, Tm shift; 0% = protein alone, 100% = glycine-bound protein; AID 1259313, 2017;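 active = melting temperature shift of at least 10% of the positive control shift, at one fixed dose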
Numbers without * were called inactive; ? = inconclusive; · = no result given.

SMILES	Rpn11 inh	EBNA-1 inhibitor	dFosB activator	TPT1 inh	ZTA DNA inh	NR3A LBD binder
Cc1ccc(C)c(S(=O)(=O)NC(C)C(=O)Nc2ccc(-c3nc4ccccc4s3)cc2)c1 (stereo unspecified)	7	23	-4	1	8	25*
COc1ccc(CC(=O)Nc2cccc(-c3ccc4nnc(C)n4n3)c2)cc1OC	0	1	73*	-2	19	-3
CC(Oc1ccc([N+](=O)[O-])cc1)C(=O)NCC1CCCO1 (stereo unspecified)	-12	5	1	0	9	1
COc1ccc(NC(=O)CN(C)C(=O)c2cccc(-n3cccc3)c2)cc1	-20	-1	-5	0	-3	·
Cc1ccc(C(=O)/C=C/Nc2cccc(O)c2)cc1	1	-14	-4	7	-11	10*
O=C(Nc1cccc(S(=O)(=O)Nc2ccc(Cl)cc2)c1)c1cc2c(s1)CCCC2	2	13	-9	2	5	32*
Cc1ccc(-c2csc(NC(=O)Cn3cnc4c3c(=O)n(C)c(=O)n4C)n2)cc1C	9	1	-2	-2	-9	0
COc1ccc(Cl)cc1C(=O)O/N=C(\N)c1ccc(Cl)cc1	3	11	0	0	14	20*
COC(=O)c1ccc(C2SCC(=O)N2Cc2ccccc2)cc1 (stereo unspecified)	-9	-2	-7	4	0	-1
O=C(/C=C/c1ccccc1)NC(NC(=S)Nc1cc(Cl)ccc1Cl)C(Cl)(Cl)Cl (stereo unspecified)	3	2	-16	-1	-12	30*
CCN(CC)C(=O)Cn1cc(C(=O)C(=O)NCc2ccccn2)c2ccccc21	-6	-12	-9	-4	-5	0
Cc1ccc2nc(C(C)(C)C)c(Cc3ccccc3C(F)(F)F)n2c1	12	·	·	·	·	·
O=C(O)c1ccc(N=NNc2cccc([N+](=O)[O-])c2)cc1	1	-6	-5	0	-9	-2
Cc1ccc(NS(=O)(=O)c2cc(C(=O)NCCSc3ccc(C)cc3)ccc2C)cc1	5	-4	-3	3	-14	13*
CCC(=O)N/N=C/c1ccc(-c2ccc([N+](=O)[O-])cc2)o1	1	2	-2	9	19	0
O=C(CC(=O)c1ccccc1)Nc1cccc([N+](=O)[O-])c1	0	·	·	·	·	·
C[C@@H](C(=O)Nc1cccc(S(=O)(=O)N2CCOCC2)c1)N1C(=O)C2CC=CCC2C1=O (stereo partly specified)	4	-6	-8	4	8	-1
COc1ccccc1OC(C)C(=O)O (stereo unspecified)	-1	-9	1	0	-8	13*
Cc1cc(C)n(-c2ccc(C(=O)OCC(=O)NCc3ccco3)cc2)n1	1	6	-12	-1	15	21*
CCCc1cc(=O)[nH]c(SCC(=O)Nc2nc(-c3ccccc3)cs2)n1	4	1	0	-10	-1	-10
COc1ccc(CC(=O)Nc2cccc(-c3ccc4nncn4n3)c2)cc1OC	-7	-2	63*	1	11	-1
CSc1nc(-c2ccc(Cl)cc2)c(C#N)c(=O)[nH]1	-1	-8	2	1	-19	38*
C/C(=N\NC(=O)c1nnn(-c2nonc2N)c1CSc1ccc(Cl)cc1)c1cccnc1	-4	-25	-10	0	6	-14
CN(Cc1ccc(F)cc1)C(=O)CNC(=O)C1CCCCC1	4	-8	-2	-2	-4	0
Cc1nc2c(OCc3ccc(C(F)(F)F)cc3)cccn2c1N(C)CC1CC1	1	·	·	·	·	·
SMILES	Rpn11 inh	EBNA-1 inhibitor	dFosB activator	TPT1 inh	ZTA DNA inh	NR3A LBD binder
COc1ccc(-c2nc(N/N=C(\C)c3ccc(O)cc3)c3ccccc3n2)cc1	1	1	-9	-2	8	13*
Cc1cc(NCCN2CCOCC2)n2ncc(-c3ccccc3)c2n1	-3	6	-9	-5	7	13*
Cc1nc2c([nH]c3ccc(Br)cc32)s1	3	7	5	-2	12	15*
O=C(N/N=C/c1ccc(N2CCOCC2)s1)c1ccccc1Br	6	5	-2	15	-2	-2
COc1cc(C2Nc3cccc4cccc(c34)N2)cc(OC)c1O	-9	24	41*	-1	7	-1
COC(=O)c1ccc(CSc2nc3ccccc3c(=O)n2C)o1	-1	-6	-11	-1	-4	1
CC[n+]1ccc(/C=C/c2ccc(N(C)C)cc2)c2ccccc21	-5	·	47*	·	·	-3
CCOC(=O)CC1COc2ccccc2N1C(=O)c1cccc([N+](=O)[O-])c1 (stereo unspecified)	3	-8	-1	-7	0	-1
COc1ccc(N(C(=O)c2cnccn2)C(C(=O)NC2CCCCC2)c2ccc(O)cc2)cc1 (stereo unspecified)	8	3	-4	-9	-28	-2
COc1ccc(C2=NN(c3ccc(C=O)cc3)C(c3ccccc3)C2)cc1 (stereo unspecified)	·	-6	·	5	22	1
Cc1ccc(-c2csc(-c3c[nH]c4ccccc34)n2)c(C)c1	2	1	-4	-5	0	24*
CCOC(=O)/C(C#N)=N/Nc1ccc(S(=O)(=O)N2CCc3ccccc32)cc1	-2	-8	-10	2	-4	24*
CCOC(=O)c1sc(=S)n(C)c1NC(=O)c1ccccc1C	1	-3	-9	0	-2	14*
CCN1CC(c2ccccc2)C(c2ccc(Cl)cc2)=N1 (stereo unspecified)	3	11	-3	3	10	12*
Cc1cccc2c1-c1sc(C(=O)Nc3nccs3)cc1CO2	14	12	?	-6	7	-5
NC(=O)c1sc2nc(-c3cccnc3)ccc2c1N	9	3	·	1	-4	0

Screens deposited in PubChem BioAssay by several laboratories.
